ATXN viability – reduces viability in counter-screen for ATXN expression inhibitors; Potency, µM (highest dose often 56.7 µM), actives largely listed as cytotoxic; AID 651635; 400,000 compounds, 0.49% hits; S2 cells (HEK-293 line with an ATXN2-luciferase reporter) viability, CellTiter-Fluor protease fluorescence, 24 h; also: nearly all actives have a fitted effect of over 40% in size
TGFb inhibitor – TGF-b pathway inhibition; Potency, µM (top dose mostly 46.1 µM), hits mostly inhibitors; 410,000 compounds, 1.2% hits; HepG2 CAGA-GFP TGF-b/SMAD3 reporter, GFP fluorescence, 18 h; TGF-beta stimulated, 500 pg/mL final; AID 588855; also: nearly all actives have a fitted effect of over 65% in size
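Cell-based qHTS in HEPG2 carrying a CAGA-GFP Smad reporter; compounds added before 500 pg/mL final TGF-beta, 18 h incubation at 37 degrees C, GFP fluorescence quantified per cell by imaging cytometry.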
DT40 TDP1 CPT – DT40-hTDP1 cell growth loss with CPT | chicken DT40 Tdp1-/-;hTDP1 cells + 20 nM CPT, ATP luminescence, 48 h | Potency, µM (highest dose often 46.2 µM), hits mostly inhibitors | 420,000 compounds, 12% hits; also: nearly all actives have a fitted effect of over 55% in size
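Chicken DT40 Tdp1-/- cells complemented with human TDP1, 400 cells/well, exposed to compounds plus 20 nM camptothecin for at least 48 h at 37 C; viability read as ATP content by CellTiter-Glo luminescence.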
HepG2 tox – counter-screen for TGF-b inhibitors: cytotoxicity in HepG2 cells | HepG2 CAGA-GFP viability, ATP luminescence, 18 h | Potency, µM (highest dose often 46.1 µM), usual class: cytotoxic | 410,000 compounds, 0.76% hits | AID 588856
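HepG2 CAGA-GFP cells (1000/well, DMEM with 1% FBS) received compound, then TGF-beta at 500 pg/mL final, and were incubated 18 hours at 37 degrees C. Viability was read by CellTiter-Glo luminescence. Media-only wells were set as complete cell-killing and DMSO as no toxicity.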
ATXN2 expr inh – inhibitors of ATXN2 expression; AID 1745845; Potency, µM (doses to about 57 µM), usual class: inhibitors; HEK-293 ATXN2-luciferase reporter, luminescence, 24 h; 360,000 compounds, 0.72% hits; also: nearly all actives have a fitted effect of over 55% in size
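ATXN2-luciferase reporter cells (luciferase flanked by upstream and downstream ATXN2 gene portions) were treated 24 h at 37 °C with compounds at up to 57 uM. SteadyGlo luminescence gave expression; GF-AFC fluorescence gave viability.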
TDP1 cell noCPT – qHTS for Inhibitors of human tyrosyl-DNA phosphodiesterase 1 (TDP1): qHTS in cells in absence of CPT; DT40 Tdp1-/- hTDP1 cells, no CPT, ATP luminescence, 48 h; Potency, µM (titrated, usually from 46.2 µM), usual class: inhibitors; 420,000 compounds, 15% hits; AID 686978, 2013; also: nearly all actives have a fitted effect of over 55% in size
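Chicken DT40 Tdp1-/- cells stably complemented with human TDP1 were seeded at 400 cells/well with DMSO in place of 20 nM camptothecin. After compound pinning, cells grew at least 48 hr at 37 °C; viability read by CellTiter-Glo luminescence.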
Of the large screens only hits and unclear results are named; the others gave an inactive call. In the library only some 17% were active in any assay of this set; here they are far more common. Calls follow the shape of the dose curve; as a rule, active = well fitted curve in the direction sought with a large enough effect; inconclusive = small, poorly fitted or top-dose-only effect, or another doubt; inactive = no such curve, though single readings can be large; an effect the other way counts as inactive or inconclusive.

CC(=O)C[C@@H]1OC2CCCCC2N1S(=O)(=O)c1ccc(C)cc1 (stereo partly specified)	none (no result: ATXN viability, TGFb inhibitor, HepG2 tox, ATXN2 expr inh)
CCc1ccc2c(CC(=O)NNC(=O)c3ccncc3)coc2c1	none
Cc1cc(SCC(=O)c2cccs2)nc2ccccc12	DT40 TDP1 CPT 16µM, TDP1 cell noCPT inconclusive
COc1ccc(C)cc1Nc1cc(C)nc(C)n1	TDP1 cell noCPT inconclusive
O=C(NCCO)c1ccc(CSc2nc3ccccc3[nH]2)cc1	TDP1 cell noCPT inconclusive
O=S(=O)(c1cccc2nsnc12)N1CCCCC1	none (no result: ATXN2 expr inh)
O=S1(=O)CC(N2CCC(Cc3ccccc3)CC2)CN1CCc1ccccc1 (stereo unspecified)	TGFb inhibitor inconclusive, DT40 TDP1 CPT inconclusive, TDP1 cell noCPT 21µM
O=C(Nc1cccc(Br)c1)c1cccc(OC(=S)N2CCOCC2)c1	ATXN viability inconclusive, TGFb inhibitor inconclusive, DT40 TDP1 CPT inconclusive, ATXN2 expr inh inconclusive, TDP1 cell noCPT inconclusive
COc1ccc(NS(=O)(=O)c2cc(NC(=O)c3cccs3)ccc2N2CCCC2)cc1	DT40 TDP1 CPT inconclusive, TDP1 cell noCPT 21µM
COc1cc(=O)n2c(c1C(=O)NC(C)c1ccco1)CCN(Cc1cc(C)ccc1C)CC2 (stereo unspecified)	none (no result: TGFb inhibitor, HepG2 tox, ATXN2 expr inh)
CC(C)c1ccc(-c2nnc3n(CCc4ccccc4)c(=O)c4ccccc4n23)cc1	DT40 TDP1 CPT inconclusive, TDP1 cell noCPT 18.4µM
O=C(NC(=S)N1CCN(c2ccc([N+](=O)[O-])cc2)CC1)c1ccccc1F	DT40 TDP1 CPT inconclusive, TDP1 cell noCPT 21µM
Cn1c(=O)cc(OCC(=O)N2CCN(c3cccc(C(F)(F)F)c3)CC2)c2ccccc21	DT40 TDP1 CPT 21µM, TDP1 cell noCPT 15µM
CCOc1ccc(NC(=O)Cn2nnc(-c3ccccc3NC(=O)CC)n2)cc1	ATXN viability inconclusive, DT40 TDP1 CPT inconclusive, TDP1 cell noCPT 16µM
O=c1[nH]cnc2ccsc12	none
CCOC(=O)N1CCN(C(=O)c2ccc(NS(=O)(=O)c3ccc(C)cc3)cc2)CC1	DT40 TDP1 CPT 18µM, TDP1 cell noCPT 13µM
COc1ccc(C(=O)N2CCCC(O)C2)cc1OC1CCN(C(C)C)CC1 (stereo unspecified)	none
Cc1ccc(C)c(N2CCN(C(=O)c3cc(S(=O)(=O)N4CCOCC4)ccc3F)CC2)c1	DT40 TDP1 CPT 15µM, TDP1 cell noCPT 13µM
Cc1cccc(-c2nnc3n2N=C(c2ccccc2)CS3)c1	ATXN viability inconclusive, TDP1 cell noCPT inconclusive
O=C(Cc1c(F)cccc1Cl)NCCCn1ccnc1	none
Cc1ccc(NC(=O)CSc2ncc3ccccn23)cc1C	DT40 TDP1 CPT inconclusive, TDP1 cell noCPT inconclusive (no result: ATXN2 expr inh)
Cc1cc2oc(=O)cc(CN3CCC(C)CC3)c2cc1C	none
CCCNC(=S)N1CCC(Cc2ccccc2)CC1	DT40 TDP1 CPT inconclusive, ATXN2 expr inh inconclusive, TDP1 cell noCPT inconclusive
COC(=O)[C@@]1(Cc2ccccc2)[C@H]2C(=O)N(Cc3ccccc3)C(=O)[C@H]2[C@H]2CN=C(SCC(=O)c3ccccc3)N21	ATXN viability inconclusive, TGFb inhibitor inconclusive, DT40 TDP1 CPT inconclusive, TDP1 cell noCPT 18µM
CCc1ccc(N(C)S(=O)(=O)c2ccc3[nH]cc(C(=O)NCC4CCCO4)c(=O)c3c2)cc1 (stereo unspecified)	TGFb inhibitor inconclusive, DT40 TDP1 CPT inconclusive, TDP1 cell noCPT 15µM
Cc1ccccc1OCCNC(=O)CNC(=O)c1ccccc1O	none
COc1cc(CNCCSc2nnnn2C)ccc1OCc1ccccc1	DT40 TDP1 CPT inconclusive, TDP1 cell noCPT inconclusive
CC1CCCN(S(=O)(=O)c2cc3c4c(c2)C(C)C(=O)N4CCC3)C1 (stereo unspecified)	none
COc1cccc(NC(=O)CN(C)C(=O)Cc2c(C)nc3ccccc3c2C)c1	DT40 TDP1 CPT inconclusive, TDP1 cell noCPT inconclusive
COc1ccc2oc(=O)cc(CN3CCN(Cc4ccccc4)CC3)c2c1	TGFb inhibitor inconclusive, DT40 TDP1 CPT inconclusive, TDP1 cell noCPT inconclusive (no result: ATXN2 expr inh)
O=C(CCCSc1nnc(SCCCC(=O)c2ccc(F)cc2)s1)c1ccc(F)cc1	DT40 TDP1 CPT 18µM, TDP1 cell noCPT inconclusive
CCC1CCCCN1CCCNC(=O)c1[nH]c2ccccc2c1Sc1ccc(Cl)cc1 (stereo unspecified)	TGFb inhibitor inconclusive, DT40 TDP1 CPT inconclusive, ATXN2 expr inh inconclusive, TDP1 cell noCPT inconclusive (no result: ATXN viability)
Cc1cccc(-c2nc(CSc3nncn4c3cc3sccc34)c(C)o2)c1	TDP1 cell noCPT inconclusive (no result: ATXN viability, ATXN2 expr inh)
CCOC(=O)N1CCN(c2ccc(S(=O)(=O)N3CCC(C)CC3)cc2[N+](=O)[O-])CC1	ATXN viability inconclusive, TGFb inhibitor inconclusive, DT40 TDP1 CPT 21µM, TDP1 cell noCPT 13µM (no result: ATXN2 expr inh)
CC1=C(C(=O)Nc2cc(C(=O)N(C)Cc3ccccc3)ccc2C)SCCO1	none
CCCCCCCCCCCCCCCC(=O)OCC(COP(=O)(O)O)OC(=O)CCCCCCCCCCCCCCC (stereo unspecified)	none (no result: ATXN viability, TGFb inhibitor, HepG2 tox, ATXN2 expr inh)
CC(C)NC(=O)N(O)C1N(Cc2ccc3c(c2)OCO3)C(=S)SC1(C)C (stereo unspecified)	DT40 TDP1 CPT inconclusive, TDP1 cell noCPT 14.6µM
O=C1SCCC1NS(=O)(=O)c1ccccc1[N+](=O)[O-] (stereo unspecified)	none
Cc1c(NC(=O)COc2ccc3ccc(=O)oc3c2)c(=O)n(-c2ccccc2)n1C	none
Cc1ccc(NC(=O)CSc2nc3ccccc3c(=O)n2CCCN2CCCCC2)cc1C	TGFb inhibitor inconclusive, DT40 TDP1 CPT 26µM, HepG2 tox 18µM, ATXN2 expr inh inconclusive, TDP1 cell noCPT inconclusive (no result: ATXN viability)
CC[C@H]1NC(=O)[C@@H](NC(=O)c2ncccc2O)[C@@H](C)OC(=O)[C@H](c2ccccc2)NC(=O)[C@@H]2CC(=O)CCN2C(=O)[C@H](Cc2ccccc2)N(C)C(=O)[C@@H]2CCCN2C1=O	none (no result: ATXN viability, TGFb inhibitor, HepG2 tox, ATXN2 expr inh)
CCOC(=O)c1[nH]c2c(c1Cc1ccccc1C)C(=O)CC(c1cc(OC)ccc1OC)C2 (stereo unspecified)	DT40 TDP1 CPT inconclusive, TDP1 cell noCPT inconclusive
NNC(=O)COc1ccc(-c2n[nH]c(C(F)(F)F)c2-c2ccc(Br)cc2)c(O)c1	TGFb inhibitor inconclusive

High-throughput results from PubChem.
